The results in this text go back to ChEMBL document CHEMBL1961873, “Compounds: GSK PKIS; Assays: Nanosyn kinase panel” (2012).

The target of assay [1] is Serine/threonine-protein kinase pim-2 (Homo sapiens) (UniProt Q9P1W9). Particulars: at 1 µM.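 Also: each value is a mean of the inhibition measurements against the kinase.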
The target of assay [2] is Serine/threonine-protein kinase pim-3 (Homo sapiens) (UniProt Q86V86). The following applies: at 0.1 µM.
Assay [3] has the same target. The following applies: at 1 µM.
In assay [4] the target is T1, MAP kinase-activated protein kinase 5 (Homo sapiens) (UniProt Q8IW41).
T1 sequence (whole entry): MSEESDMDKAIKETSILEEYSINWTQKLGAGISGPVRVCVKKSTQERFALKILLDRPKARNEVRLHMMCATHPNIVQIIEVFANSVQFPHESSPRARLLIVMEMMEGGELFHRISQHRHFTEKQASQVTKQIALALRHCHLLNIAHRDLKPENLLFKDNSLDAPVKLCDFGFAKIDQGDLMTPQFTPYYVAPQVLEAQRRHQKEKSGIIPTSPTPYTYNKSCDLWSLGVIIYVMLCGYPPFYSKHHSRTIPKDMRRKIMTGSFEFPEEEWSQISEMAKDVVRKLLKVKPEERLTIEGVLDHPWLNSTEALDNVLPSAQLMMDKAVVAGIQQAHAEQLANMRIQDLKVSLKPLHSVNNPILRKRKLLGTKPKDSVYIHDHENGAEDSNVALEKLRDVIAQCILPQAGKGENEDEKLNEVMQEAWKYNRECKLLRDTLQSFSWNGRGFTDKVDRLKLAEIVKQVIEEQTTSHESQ
The following applies: at 0.1 µM.

The target in assay [5] is T1, MAP kinase-activated protein kinase 5 (Homo sapiens). Particulars: at 1 µM.
Assay [6] concerns the target Serine/threonine-protein kinase SIK1 (Homo sapiens) (UniProt P57059). Particulars: at 0.1 µM.
The target is the same in assay [7]. Particulars: at 1 µM.
Assay [8] deals with Serine/threonine-protein kinase SIK2 (Homo sapiens) (UniProt Q9H0K1). Particulars: at 0.1 µM.
Chain of Serine/threonine-protein kinase SIK2 (Homo sapiens) (Q9H0K1 whole entry, looked up): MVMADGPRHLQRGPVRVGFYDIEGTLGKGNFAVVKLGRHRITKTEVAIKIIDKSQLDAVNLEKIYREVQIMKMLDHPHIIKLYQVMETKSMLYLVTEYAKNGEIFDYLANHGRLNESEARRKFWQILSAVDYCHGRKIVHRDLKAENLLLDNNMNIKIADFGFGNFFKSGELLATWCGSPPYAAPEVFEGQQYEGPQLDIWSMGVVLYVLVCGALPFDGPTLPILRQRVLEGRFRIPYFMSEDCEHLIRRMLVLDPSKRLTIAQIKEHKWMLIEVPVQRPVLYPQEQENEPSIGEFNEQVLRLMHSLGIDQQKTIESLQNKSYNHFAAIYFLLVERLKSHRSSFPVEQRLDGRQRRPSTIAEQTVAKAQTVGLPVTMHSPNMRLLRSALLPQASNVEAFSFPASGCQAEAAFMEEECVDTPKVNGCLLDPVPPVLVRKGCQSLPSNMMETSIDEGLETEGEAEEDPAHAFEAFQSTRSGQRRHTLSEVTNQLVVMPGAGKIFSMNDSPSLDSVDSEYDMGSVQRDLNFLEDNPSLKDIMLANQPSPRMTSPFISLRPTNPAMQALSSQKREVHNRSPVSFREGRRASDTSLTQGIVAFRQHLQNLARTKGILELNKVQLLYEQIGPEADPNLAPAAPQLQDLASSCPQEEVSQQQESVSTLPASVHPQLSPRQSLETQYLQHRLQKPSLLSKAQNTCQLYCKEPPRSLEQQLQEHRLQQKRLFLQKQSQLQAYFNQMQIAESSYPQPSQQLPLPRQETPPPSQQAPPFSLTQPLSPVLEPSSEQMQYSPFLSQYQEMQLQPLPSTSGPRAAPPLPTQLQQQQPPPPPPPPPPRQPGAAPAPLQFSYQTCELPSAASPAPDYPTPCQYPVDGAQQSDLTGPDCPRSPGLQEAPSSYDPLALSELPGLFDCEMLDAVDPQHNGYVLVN
The target is the same in assay [9]. Particulars: at 1 µM.
Assay [10] deals with T2, Serine/threonine-protein kinase TBK1 (Homo sapiens) (UniProt Q9UHD2).
T2 sequence (whole entry): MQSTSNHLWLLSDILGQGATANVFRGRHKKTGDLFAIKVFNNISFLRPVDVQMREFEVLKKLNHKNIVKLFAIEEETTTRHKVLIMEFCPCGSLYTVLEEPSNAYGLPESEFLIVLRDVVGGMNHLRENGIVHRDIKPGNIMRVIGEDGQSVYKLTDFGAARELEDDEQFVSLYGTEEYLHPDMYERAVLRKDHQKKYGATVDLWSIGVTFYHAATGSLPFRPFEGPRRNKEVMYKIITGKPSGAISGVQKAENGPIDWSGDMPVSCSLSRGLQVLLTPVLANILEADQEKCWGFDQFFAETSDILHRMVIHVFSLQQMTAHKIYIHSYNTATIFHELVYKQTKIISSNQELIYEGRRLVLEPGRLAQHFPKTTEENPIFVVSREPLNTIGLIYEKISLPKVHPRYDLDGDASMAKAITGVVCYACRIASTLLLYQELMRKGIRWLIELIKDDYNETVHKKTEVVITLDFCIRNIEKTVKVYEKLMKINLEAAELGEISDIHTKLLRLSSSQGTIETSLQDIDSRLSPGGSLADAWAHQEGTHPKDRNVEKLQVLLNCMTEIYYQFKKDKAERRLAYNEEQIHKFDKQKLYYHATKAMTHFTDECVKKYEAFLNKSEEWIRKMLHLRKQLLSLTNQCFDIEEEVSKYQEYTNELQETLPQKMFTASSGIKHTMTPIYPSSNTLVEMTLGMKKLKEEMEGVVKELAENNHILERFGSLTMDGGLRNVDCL
The following applies: at 0.1 µM.

Chain of Serine/threonine-protein kinase pim-2 (Homo sapiens) (Q9P1W9 whole entry, looked up): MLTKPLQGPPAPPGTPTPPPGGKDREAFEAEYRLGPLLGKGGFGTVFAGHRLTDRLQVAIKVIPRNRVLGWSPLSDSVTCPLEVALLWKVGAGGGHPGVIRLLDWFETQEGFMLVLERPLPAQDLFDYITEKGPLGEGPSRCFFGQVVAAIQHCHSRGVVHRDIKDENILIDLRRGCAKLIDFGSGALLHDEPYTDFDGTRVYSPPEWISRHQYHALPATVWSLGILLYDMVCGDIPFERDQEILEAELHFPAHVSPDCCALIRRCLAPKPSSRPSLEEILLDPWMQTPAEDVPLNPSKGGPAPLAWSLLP
Chain of Serine/threonine-protein kinase SIK1 (Homo sapiens) (P57059 whole entry): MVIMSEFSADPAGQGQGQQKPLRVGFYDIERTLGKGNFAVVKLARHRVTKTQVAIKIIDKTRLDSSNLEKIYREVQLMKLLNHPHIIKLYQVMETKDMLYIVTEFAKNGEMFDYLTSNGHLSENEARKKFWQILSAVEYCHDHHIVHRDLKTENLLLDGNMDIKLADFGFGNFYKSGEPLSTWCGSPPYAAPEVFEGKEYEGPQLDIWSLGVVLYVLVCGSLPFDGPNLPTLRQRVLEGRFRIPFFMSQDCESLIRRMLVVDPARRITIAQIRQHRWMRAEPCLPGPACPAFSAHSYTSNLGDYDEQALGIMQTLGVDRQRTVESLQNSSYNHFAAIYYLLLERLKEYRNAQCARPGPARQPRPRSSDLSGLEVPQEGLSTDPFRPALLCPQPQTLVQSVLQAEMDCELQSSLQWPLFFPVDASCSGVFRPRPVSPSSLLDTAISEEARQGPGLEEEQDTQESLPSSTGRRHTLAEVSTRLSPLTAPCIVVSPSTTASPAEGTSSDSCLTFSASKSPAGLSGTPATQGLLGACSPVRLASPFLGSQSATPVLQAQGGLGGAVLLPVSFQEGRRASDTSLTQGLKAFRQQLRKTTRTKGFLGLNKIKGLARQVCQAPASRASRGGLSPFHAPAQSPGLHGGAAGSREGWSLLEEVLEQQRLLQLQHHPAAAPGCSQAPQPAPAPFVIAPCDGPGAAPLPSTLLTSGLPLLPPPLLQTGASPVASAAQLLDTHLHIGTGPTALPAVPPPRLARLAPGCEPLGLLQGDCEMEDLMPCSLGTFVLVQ

Take `CCN1CCC(C(=O)Nc2n[nH]c3nnc(-c4cccc(F)c4F)cc23)CC1`: the inhibition was 0.25% in assay [1]; -0.6% in assay [2]; 2.08% in assay [3]; 0.03% in assay [4]; -0.34% in assay [5]; -3.64% in [6]. The inhibition in assay [7] was 0.15%; in assay [8] it was -2.38%; in [9], -0.5%; in assay [10] it was 0.48%.
As for `CNC(=O)c1cncc(/C=C/c2ccccc2C)c1`, the inhibition in assay [1] was 1.06%; in assay [2], -0.06%; in assay [3], 5.04%; in assay [4], 1.79%; in assay [5], 3.16%; in assay [6] it was 10%. In addition, the inhibition in assay [7] was found to be 39.5%; in assay [8], 9%; in assay [9], 18.5%; in assay [10], 2.9%.
`Cn1c(-c2nonc2N)nc2cnccc21`: the inhibition in assay [1] is 1.87%; in [2], -0.24%; in assay [3], 7.16%; in assay [4] it was 1.23%; in [5] it was 0.93%; in [6], 4.82%. For the same compound, the inhibition in assay [7] was 8.47%; in assay [8] it was 5.17%; in [9] it was -0.26%; in assay [10] it was 1.34%.
Regarding `O=C1Nc2ccccc2/C1=C1\CCc2cc(O)ccc21`, the inhibition in [1] is 1.46%; in [2] it was -1.28%; in assay [3], 3.83%; in assay [4], 1.7%; in assay [5], 2.07%; in [6], 2.74%. Further, the inhibition came to 18.1% in assay [7], 5.12% in assay [8], 21% in assay [9] and 1.68% in assay [10].
On to `CS(=O)(=O)Nc1ccc(-c2ccc3c(NC(=O)C4CC4)n[nH]c3c2)cc1`, for which the inhibition is 4% in assay [1]; 0.02% in assay [2]; 2.14% in [3]; 0.66% in [4]; -1.55% in [5]; 3.97% in [6]. For the same compound, the inhibition in assay [7] was found to be 5.51%; in [8], 5.95%; in assay [9], 1.37%; in assay [10], 0.86%.
Turning to `CS(=O)(=O)CCNCc1ccc(-c2ccc3ncnc(Nc4ccc(OCc5ccccc5)cc4)c3c2)o1`, the inhibition amounted to 0.74% in assay [1]; 0.79% in [2]; 1.6% in [3]; 1.45% in [4]; 1.42% in [5]; 4.11% in assay [6]. The inhibition in assay [7] worked out at 9.04%; in assay [8], 3.65%; in assay [9] it was 6.41%; in assay [10], 3.64%.
`CS(=O)(=O)CCNCc1ccoc1-c1ccc2ncnc(Nc3ccc(OCc4ccccc4)cc3)c2c1`: the inhibition is -0.21% in assay [1]; 0.58% in assay [2]; -0.84% in assay [3]; 0.44% in assay [4]; 0.78% in assay [5]; 2.99% in [6]. Also, the inhibition in [7] is 4.48%; in assay [8], -0.71%; in assay [9] it was -0.59%; in [10], 0.39%.
`CC1(C)CC(n2cnc(-c3ccc(F)cc3)c2-c2ccnc(N)n2)CC(C)(C)N1`: the inhibition in assay [1] was 0.96%; in assay [2], -0.62%; in [3], 0.93%; in assay [4], 0.28%; in assay [5] it was 0.93%; in [6] it was 0.72%. Also, the inhibition came to 3.05% in assay [7], 1.72% in [8], 1.15% in [9] and 0.42% in assay [10].
Regarding `Cc1cc(O)cc(C)c1/C=C/c1cncc(C(N)=O)c1`, the inhibition in assay [1] was 0.5%; in assay [2] it was -0.22%; in assay [3], -1.42%; in assay [4] it was 0.25%; in [5], -0.19%; in assay [6], 48.9%. Moreover, the inhibition in assay [7] was determined as 89%; in [8] it was 6.79%; in assay [9], 37.5%; in assay [10] it was 2.21%.
Turning to `COC(=O)Nc1nc2ccc(Oc3ccc(NC(=O)Nc4cc(C(F)(F)F)ccc4F)cc3)cc2s1`, the inhibition in assay [1] is 0.12%; in [2], 0.39%; in assay [3], 0.5%; in assay [4], 0.07%; in [5], -0.36%; in assay [6] it was -0.78%. Besides, the inhibition was 0.54% in assay [7], 0.97% in assay [8], -6.65% in assay [9] and -0.35% in [10].
For the compound `CNC(=O)c1ncccc1Nc1nc(Nc2cc3c(cc2OC)CCCN3C(=O)CN(C)C)nc2[nH]ccc12`, the inhibition in [1] stood at 5.43%; in assay [2], 2.42%; in assay [3] it was 22.6%; in assay [4], 0.95%; in assay [5] it was 0.65%; in assay [6] it was 4.63%. The inhibition in assay [7] worked out at 6.54%; in assay [8] it was 3.05%; in assay [9], 0.1%; in [10], 5.66%.
As to `CN(c1ccc(NC(=O)NCCN2CCOCC2)cc1)c1ccnc(Nc2ccc(CS(C)(=O)=O)cc2)n1`, the inhibition was 0.65% in [1]; 0.45% in assay [2]; 2% in assay [3]; 1.83% in assay [4]; 3.14% in assay [5]; 2.8% in [6]. Moreover, the inhibition in assay [7] worked out at 17.4%; in assay [8], 9.27%; in [9], 11.2%; in [10] it was 1.55%.
`COc1ccc(Nc2ncc(-c3ccccc3)o2)cc1OC`: the inhibition in assay [1] is 1.95%; in assay [2], 0.89%; in assay [3], 1.57%; in assay [4] it was -0.17%; in assay [5], -1.05%; in assay [6], 2.55%. In addition, the inhibition in assay [7] was 28.9%; in assay [8] it was 1.69%; in assay [9] it was 39%; in [10] it was -0.12%.
`COC(=O)Nc1nc2cc(Oc3ccc(NC(=O)Nc4ccccc4)cc3)ccc2[nH]1`: the inhibition is 0.64% in assay [1]; -0.27% in [2]; 0.79% in [3]; 1.73% in [4]; 2.59% in assay [5]; 1.17% in assay [6]. In addition, the inhibition in [7] is 7.79%; in [8], 1.28%; in [9] it was 9.23%; in assay [10], -0.2%.
As to `COc1cc2c(cc1Nc1nc(Nc3cccc(F)c3C(N)=O)c3cc[nH]c3n1)N(C(=O)CN1CCN(C(C)C)CC1)CC2`, the inhibition amounted to 0.2% in assay [1]; 0.01% in assay [2]; 1.84% in assay [3]; 0.57% in assay [4]; 1.03% in assay [5]; 5.86% in assay [6]. Moreover, the inhibition in assay [7] is 8.52%; in [8], 3.09%; in assay [9], 0.18%; in assay [10], 2.33%.
